Only some compounds are listed: those with a hit (about 27% of all), similar ones and a draw of the others.
CYP2C9 inhib: blockers of cytochrome P450 2C9 activity – biochemical, luminescence, ADME assay, primary screen | P11712 | CYP2C9 Supersomes, luciferin-H conversion | inhibition, % at 5 µM | 96,000 tested, 20% active;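 active = blocking of liver enzyme CYP2C9 beyond about 50% at 5 µM, limit read from the data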
Cav32 inh: Cav3.2 calcium influx blockers – cell-based, Fluo-4 calcium fluorescence, FDSS, MLSMR library, primary screen; Voltage-dependent T-type calcium channel subunit alpha-1H (Homo sapiens), O95180; B-score at 10 µM; Cav3.2-expressing cells; active compounds read low; 100,000 tested, 4% active;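 active = single-dose well whose peak fluorescence ratio is a statistical outlier from its plate by either plate-standardised score or position-corrected B-score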
CYP2C19 inh: blockers of cytochrome P450 2C19 activity – biochemical, luminescence, ADME assay, primary screen | P33261 | CYP2C19 Supersomes, luciferin-H EGE luminescence, 30 min | inhibition, % at 5 µM | 96,000 tested, 21% active | AID 778, 2007;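 active = CYP2C19 inhibition above a set limit at 5 µM in the primary screen, cut at about 50% in these data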
Target sequence (P33261 whole entry, looked up): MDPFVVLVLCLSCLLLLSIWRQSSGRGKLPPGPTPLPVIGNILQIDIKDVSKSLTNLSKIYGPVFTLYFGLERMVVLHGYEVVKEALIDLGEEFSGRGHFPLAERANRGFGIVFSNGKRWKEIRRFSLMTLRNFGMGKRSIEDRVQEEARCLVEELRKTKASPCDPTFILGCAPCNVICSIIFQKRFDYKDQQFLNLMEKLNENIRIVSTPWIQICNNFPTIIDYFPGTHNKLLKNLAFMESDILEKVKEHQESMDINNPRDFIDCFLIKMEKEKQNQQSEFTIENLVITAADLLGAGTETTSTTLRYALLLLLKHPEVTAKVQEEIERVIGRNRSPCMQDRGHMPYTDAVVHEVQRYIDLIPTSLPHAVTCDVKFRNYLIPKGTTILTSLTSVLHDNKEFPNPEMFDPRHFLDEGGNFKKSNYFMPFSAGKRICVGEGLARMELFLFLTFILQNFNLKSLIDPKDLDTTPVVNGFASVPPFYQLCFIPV
CYP2C9 activ: human CYP2C9 activators, primary screen, biochemical, luminescence; activation factor at 5 µM; recombinant CYP2C9, luciferin-H conversion; active compounds read high; factor 1 = untreated enzyme, 0 = blocked; Cytochrome P450 2C9 (Homo sapiens), P11712; AID 1024, 2008; 96,000 tested, 1.4% active;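 active = activation factor of 2 or more for CYP2C9 at a 5 µM dose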
CYP2C19 act: human CYP2C19 activators, primary screen, biochemical, luminescence. Cytochrome P450 2C19 (Homo sapiens), P33261. recombinant CYP2C19, luciferin-H EGE luminescence; active compounds read high; 0 = fully inhibited enzyme, 1 = untreated enzyme. activation factor at 5 µM. 96,000 tested, under 10 active. AID 1025, 2008;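 active = activation factor of at least 2 at 5 µM in the primary screen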
Numbers stand for hits; n = inactive; x = no result shown.

SMILES	CYP2C9 inhib	Cav32 inh	CYP2C19 inh	CYP2C9 activ	CYP2C19 act
COc1ccc(CN(Cc2cc3cc4c(cc3[nH]c2=O)OCO4)C(=O)NC2CCCCC2)cc1	90	-6.7	n	n	n
O=C(c1ccco1)N(Cc1cc2ccccc2[nH]c1=O)C1CCCCC1	54	n	n	n	n
CCOC(=O)N1CCN(C(=O)c2noc(C(C)C)c2[N+](=O)[O-])CC1	x	n	x	x	x
Cc1ccc(S(=O)(=O)C2(C(=O)N3CCCCCC3)CC2)cc1	n	n	79	n	n
CCOC(=O)c1c(NC(=O)CC2Nc3cc(C)c(C)cc3NC2=O)sc(C)c1C (stereo unspecified)	68.6	n	n	n	n
Cc1cccc2c1N1C(=O)c3c(C(=O)O)cccc3C1CC2C (stereo unspecified)	x	n	x	x	x
O=C(O)CSc1nnc(Cn2cnc3ccccc32)n1CCc1ccccc1	n	n	n	n	n
COc1cccc(-c2nc(CS(=O)CC(=O)NCc3ccc4c(c3)OCO4)c(C)o2)c1 (stereo unspecified)	76.2	-5.01	77.4	n	n
COc1ccc(N2C3=[N+](CC2(C)O)c2ccccc2CC3)cc1 (stereo unspecified)	n	n	n	n	n
CCN(CC)c1nc(-c2cccc(OC)c2O)nc2ccccc12	n	n	n	n	n
O=C(c1ccco1)N(Cc1ccco1)c1ccc(O)cc1	54	n	n	n	n
CCC(C)NC(=O)CSc1nc(-c2cccs2)cc(C(F)(F)F)n1 (stereo unspecified)	88	n	97	n	n
COc1ccc(-c2nnc(SCC(=O)NCc3cccs3)n2C(C)C)cc1	54	n	66	n	n
CCOC(=O)CSC1=C(C#N)C(=O)NC(c2ccc(OC)cc2)S1 (stereo unspecified)	93.8	n	n	n	n
Cc1ccc2nc(NC(=O)CSc3nc4c(c(=O)n3C)SC(C)C4)sc2c1 (stereo unspecified)	68	n	n	n	n
C=CCN(CC=C)CC(=O)Nc1ccc(S(N)(=O)=O)cc1	x	n	x	x	x
CC(Oc1ccccc1)C(=O)N1CCC2(CC1)Oc1ccc(F)cc1C(=O)C21CC(c2ccccc2)=NO1 (stereo unspecified)	x	-4	x	x	x
CSc1nsc(SCCN2C(=O)c3ccccc3C2=O)n1	52	n	80	n	n
O=C(O)c1ccccc1C(=O)OCCCCOC(=O)c1ccccc1C(=O)O	n	n	n	n	n
CN1C(C(=O)NCc2cccc(Br)c2)CC2Cn3c(nc4cc5ccccc5cc43)C21 (stereo unspecified)	x	n	x	x	x
CCOC(=O)c1c(N)sc(C(O)(C(F)(F)F)C(F)(F)F)c1-c1ccc(F)cc1	75	-4.9	n	n	n
O=C(CSc1oc(-c2cccs2)nc1S(=O)(=O)c1ccccc1)NC1CCCCC1	n	n	n	n	n
CC(=O)Nc1ccc(NS(=O)(=O)C(F)(F)F)cc1	n	n	n	n	n
COC(=O)c1c(-n2cnnn2)sc(C)c1C	n	n	n	n	n
Clc1ccccc1-c1nnn(Cc2ccc(-c3nn[nH]n3)cc2)n1	86	-4.9	68	n	n
SMILES	CYP2C9 inhib	Cav32 inh	CYP2C19 inh	CYP2C9 activ	CYP2C19 act
CC(=O)c1coc2c1cc(O)c1ccccc12	n	n	n	n	n
Cc1ccc2c(c1)NC(=O)C(CC(=O)NCc1ccc(F)cc1)O2 (stereo unspecified)	n	n	n	n	n
CCOC(=O)N1CCC(NC(=O)C2CCCN(Cc3nc(-c4cccc(Cl)c4)oc3C)C2)CC1 (stereo unspecified)	54	n	67	n	n
Cc1cccc(Sc2c(C=O)c3ccccc3n2C)c1	77	n	81	n	n
O=S(=O)(c1ccc(-c2nc3ccccc3s2)cc1)N1CCCC1	76.8	n	n	n	n
O=C(O)CSc1nnnn1-c1ccccc1	n	n	n	n	n
COc1cc(NC(=O)C2CC(=O)NC3=C2C(=O)CCC3)c(OC)cc1Cl (stereo unspecified)	n	n	n	n	n
O=C(CN1CCOCCOCCOCCOCC1)Nc1ccccc1	x	n	x	x	x
CCCn1c(SCC(=O)Nc2ccccc2C(=O)OC)nc2c1c(=O)n(C)c(=O)n2C	72	n	n	n	n
CCOC(=O)C1=C(C)Nc2nc(SCC)nn2C1c1ccc(OC)cc1 (stereo unspecified)	n	n	n	n	n
Cc1cccc(C)c1OCc1nnc(SCC(=O)NCCc2ccccc2)o1	x	-5.7	x	x	x
O=C(CCCn1c(=S)[nH]c2cc3c(cc2c1=O)OCO3)N1CCN(c2ccc(F)cc2)CC1	72	n	n	n	n
Cn1c(-c2ccccc2)cc2c3no[n+]([O-])c3ccc21	n	n	80	n	n
Cc1ccc(NC(=O)CSCc2c(C)noc2C)cc1C	n	n	94	n	n
CCSc1ncc(/C=N/Nc2ccc(Cl)cc2)n1C	n	n	n	n	n
O=C(CSCc1ccc(F)cc1)N1CCOCC1	n	n	56	n	n
Cc1cc(NC(=O)CSc2nc3c(sc4ccccc43)c(=O)n2CCCN2CCOCC2)n[nH]1	n	n	52	n	n
Cc1ccc(-c2cc(-c3ccccc3Cl)c(C#N)c(N)n2)o1	81.6	n	91.9	n	n
CCOc1ccc2[nH]c(=O)c(CN(CCc3ccccc3)C(=O)c3cnccn3)cc2c1	n	n	51	n	n
CCOC(=O)c1cnn(-c2ccccc2)c1NC(=O)c1ccccc1C	n	n	n	n	n
O=[N+]([O-])c1ccc(Sc2ccccc2Cl)nc1	n	n	62	n	n
O=C(N/N=C\c1ccc(COc2ccc([N+](=O)[O-])cc2)o1)c1cccc(Cl)c1	60.2	-7.56	n	n	n
O=C(NCc1cccnc1)Nc1ccc(F)cc1F	n	n	n	n	n
COc1cc(/C=N/NC(=O)Nc2cccc3nsnc23)cc(OC)c1OC	55.9	x	n	n	n
COc1ccc2c(c1OC)C(=O)OC2CC(=O)O (stereo unspecified)	n	n	n	n	n
CCCc1nnc(NC(=O)Cn2c(=O)sc3ccccc32)s1	75	n	64	n	n

Screening results from PubChem.
